High-throughput results as filed in PubChem BioAssay.
A selection: hits, their analogues and other compounds. The true share with any hit is near 10%.
G9a inh: inhibitors of human histone lysine methyltransferase G9a. G9a H3K9 monomethylation, AlphaScreen, 2 h. Q96KQ7. actives 8.8% (n = 350,000). Potency, µM (doses to about 102 µM), hits mostly inhibitors. AID 504332; note: nearly all actives have a fitted effect of over 75% in size
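Compounds were preincubated with 20 nM G9a for 15 min, after which biotinylated H3K9 peptide (500 nM) and SAM (20 uM) started a 2 h room-temperature reaction. Monomethylated product was quantified by antibody-based AlphaScreen chemiluminescence.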
HP1b binding inh: HP1-beta chromodomain-methylated histone interaction inhibition. P83916. AlphaScreen HP1-beta / biotin-H3K9me3 peptide binding. Potency, µM (highest dose often 114 µM), actives largely listed as inhibitors. actives 0.56% (n = 390,000); note: nearly all actives have a fitted effect of over 70% in size
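AlphaScreen: HP1-beta (50 nM) preformed 30 min with biotin-H3(1-18)K9me3 peptide (50 nM) in PBS pH 7.4, 0.01% Tween-20. Compound added for 30 min at RT, then streptavidin donor/nickel chelate acceptor beads (10 ug/mL) for 30 min.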
JMJD2A Tudor: JMJD2A Tudor domain (human) inhibition; O75164; AlphaScreen JMJD2A-Tudor / H3K4me3 peptide binding; Potency, µM (top dose mostly 114 µM), most hits filed as inhibitors; actives 4.4% (n = 390,000); AID 504339; note: nearly all actives have a fitted effect of over 50% in size
BAZ2B inh: inhibitors of human BAZ2B bromodomain; Q9UIF8; AlphaScreen BAZ2B-H3K14Ac peptide displacement; Potency, µM (series often up to 114 µM), actives largely listed as inhibitors; actives 4.4% (n = 360,000); note: nearly all actives have a fitted effect of over 60% in size
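Compounds, titrated to a top concentration of 110 uM, were incubated 30 min at room temperature with preformed BAZ2B/acetyl-K14 H3 peptide complex (50 nM each). Proximity signal was measured by AlphaScreen after 20 min with beads.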
Six1-Eya2 blk: blocks human Six1 binding to Eya2; Q15475+O00167; AlphaScreen GST-Six1/His-Eya2 binding, biochemical; active compounds read low; activity change, % (concentration not given with the values); actives 0.56% (n = 360,000); AID 651725; in the data active = activity change below about -65%; inconclusive = mostly about -30% to -63%
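AlphaScreen with GST-Six1 and His-Eya2 (5X mix: 250 nM and 500 nM), glutathione donor and nickel acceptor beads; buffer 50 mM Tris pH 8.0, 300 mM NaCl, 1 mM TCEP; 1 h at 37 C in the dark.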
CtBP-E1A blk: inhibitors of CtBP/E1A interaction; AID 651724; actives 0.49% (n = 340,000); AlphaScreen GST-E1A/His-CtBP binding, 1536-well; active compounds read low; activity change, % (concentration not given with the values); in the data active = activity change below about -65%; inconclusive = mostly about -30% to -63%
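In 5 uL wells, 23 nL compound meets equimolar GST-E1A and His-CtBP (5X stock 125 nM each) for 2 h, 37 °C. Beads (5X, 50 ug/mL) then 1 h, 37 °C, dark.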
A number is an active result; - = inactive; ? = inconclusive; . = not tested or not shown; [ ] = remark or other dose. Unless noted, calls come from the whole dose curve; as a rule, active = well fitted inhibition curve with a large enough effect; inconclusive = small, poorly fitted or top-dose-only effect; inactive = no such curve, though single readings can be large or run the other way.

SMILES	G9a inh	HP1b binding inh	JMJD2A Tudor	BAZ2B inh	Six1-Eya2 blk	CtBP-E1A blk
O=C1C=CN(C2OC(CO)C(O)C2O)C(=O)C1 (stereo not given)	.	.	.	.	-	-
CN1CCC(Oc2ccccc2Sc2ccc(C(F)(F)F)cc2)CC1	?	-	?	79µM	-	-
O=C(CSc1c2c(nc3ccccc13)CCC2)Nc1ccc(F)cc1	-	-	-	.	.	.
CC(C)c1ccccc1NC(=O)COC(=O)c1c2c(nc3ccccc13)CCN(Cc1ccccc1)C2	-	-	-	-	-	.
COc1cc(OC)c(NC(=O)c2csc3c2CCC(C)C3)cc1Cl (stereo not given)	-	-	-	-	.	.
O=S(=O)(Cc1ccccc1)NCc1ccccn1	?	-	3.5µM	-	-	-
COc1cccc(CNC(=O)C(NS(=O)(=O)c2cccs2)C(C)C)c1 (stereo not given)	-	-	-	-	.	.
CCOc1ccc2[nH]c(=O)c(CN(CCN3CCCC3)C(=S)Nc3ccccc3OCC)cc2c1	-	-	-	-	-	-
O=C(O)CCN1C(=O)/C(=C\c2ccc(OCc3ccccc3)c(OCc3ccccc3)c2)SC1=S	25µM	?	45µM	45µM	-	-
C/C(=N/Nc1ccnc2cc(Cl)ccc12)c1ccc(O)cc1	-[2.33 µM]	-	?	44.7µM	-	-
C(=C\c1ccco1)/c1ccc2ccccc2n1	.	?	-	40µM	-	-
CN(C)c1ccc(/C=c2\sc3nc(-c4ccccc4)nn3c2=O)cc1	-[12.7 µM]	.	.	-	.	.
Cc1oc(-c2cccc(Cl)c2)nc1CSc1nnc(C)n2c1cc1occc12	-	-	-	-	.	.
Cc1ccc2c(c1)c1c3n2CCN(CC(O)CNC(C)C)C3CCC1 (stereo not given)	?	-	?	?	-	-
O=C(c1ccccc1)N1CCCOC1c1ccccc1 (stereo not given)	25µM	-	-	.	-	-
CCc1ccc(N=Nc2ccc(O)c3[nH]cnc23)cc1	-[0.501 µM]	-	?	?	?	?
COC(=O)CCN(C)CCC(=O)OC	-[2.33 µM]	-	50µM	-	-	-
CCOc1ccc(-n2c(=O)c3c4c(sc3n(Cc3cccc(C)c3)c2=O)CCCC4)cc1	-	-	-	-	.	.
CC(C)CN1C(=O)CSCC1(C)C(=O)Nc1ccc2c(c1)OCCO2 (stereo not given)	.	.	.	.	-	-
O=C(NC(=S)Nc1ccc(S(=O)(=O)Nc2nccs2)cc1)c1cccnc1	45µM	-	-	?	-	-
CNC(=S)NCCc1cc2c(OC)ccc(OC)c2[nH]c1=O	?	-	18µM	.	-	.
COc1ccc(-n2c(-c3ccco3)nc3c(cnn3-c3ccccc3Cl)c2=O)cc1	-	-	-	.	.	.
C=CCN(CC=C)CC(=O)Nc1ccc(S(N)(=O)=O)cc1	0.71µM	-	-	-	-	-
CN(CC(=O)Nc1cc([N+](=O)[O-])ccc1Cl)Cc1ccc(Br)cc1	11µM	-	?	?	-	-
CCCN(CCC)c1nc(NC2CCN(C(=O)OCC)CC2)nc(OC)n1	-	-	-	-	-	-
SMILES	G9a inh	HP1b binding inh	JMJD2A Tudor	BAZ2B inh	Six1-Eya2 blk	CtBP-E1A blk
CN1CCN(c2ncc3c(n2)CCN(Cc2ccccc2Cl)C3)CC1	?	-	79µM	?	.	.
O=S(=O)(NCc1ccccn1)c1cccc2nsnc12	20µM	-	?	?	-	-
O=C(CCn1c(=O)oc2ccccc21)NCCCN1CCN(c2ccc(F)cc2)CC1	2.5µM	-	-	?	-	-
COC(=O)c1nn(-c2ccc(Oc3ccccc3)cc2)c(=O)cc1O	-	-	-	-	-	-
Cc1ccc(NC(=O)c2cccc(C(=O)Nc3ccc(C)c(C)c3)n2)cc1C	-	-	22µM	-	-	-
CC(=O)c1ccc(-n2c(-c3cc(-c4ccsc4)n[nH]3)n[nH]c2=S)cc1	1.1µM	-	?	-	-	-
COc1cccc(O)c1CN1CCC(n2nccc2NC(=O)c2ccc3c(c2)OCO3)CC1	-	-	-	-	-	-
CCC(C)CN1C(=O)CSCC1(C)C(=O)Nc1ccc2c(c1)OCCO2 (stereo not given)	.	.	.	.	-	-
CCn1c(SCC(=O)NNC(=S)Nc2ccccc2)nnc1-c1ccc(Cl)cc1	20µM	-	-	-	-	-
CN(C)c1ccc(C=c2c3cc(O)ccc3n3c2cc(-c2ccccc2)[n+]3C)cc1	.	50µM	25µM	.	-74	-
O=C(c1ccco1)N1CCN(C(=O)c2ccco2)CC1	.	.	.	.	-	-
O=C(c1cccc(Cl)c1)C1CCCN(Cc2ccc(N3CCNC3=O)cc2)C1 (stereo not given)	50µM	-	?	?	-	-
Nc1c(C(=O)c2cccs2)oc2ccccc12	-	-	-	-	-	-
COc1ccc(NC(=O)c2cccnc2)c([N+](=O)[O-])c1	-[12.7 µM]	-	-	-	-	-
COc1ccc(/C=C(/NC(=O)/C=C/c2ccccc2)C(=O)NCCCCCC(=O)O)cc1	-	-	-	-	-	-
Cc1cc(-c2nnc(SCC(=O)Nc3ccc(C)c(C)c3)n2N)n[nH]1	-	-	-	?	-	-
CC(C)C1Cc2c(sc3ncnc(NN)c23)CO1 (stereo not given)	-[2.33 µM]	-	25µM	28µM	-	-
CC(=O)c1cccc(NC(=O)CCS(=O)(=O)c2cccc3nsnc23)c1	10µM	-	-	-	-	-
CCc1ccc(NC(=O)CSc2nnc(SCC(=O)Nc3ccc(CC)cc3)n2N)cc1	-	-	-	-	-	-
Cc1n[nH]c(=S)n(/N=C/c2cccc([N+](=O)[O-])c2)c1=O	-	-	?	-	?	-66.2
Nc1c(C(=O)NCc2ccc(Cl)cc2)sc2nc3c(c(C(F)(F)F)c12)CCC3	45µM	-	-	-	-	-
COc1ccc(CC(=O)NCCN2CCOCC2)cc1	-	-	-	-	-	.
O=C(COc1ccc(Br)cc1)NCCCn1ccnc1	-	-	-	56µM	-	.
CCOc1ccc(C2C(C#N)=C(N)SC(N)=C2C#N)cc1OCC	?	-	?	?	-	-
CC1(c2ccccc2Cl)NC(=O)N(CC(=O)Nc2ccc(N3CCCCC3)cc2)C1=O (stereo not given)	14µM	-	?	35µM	-	-
Cc1cc(=O)[nH]c(SCC(=O)NC(c2ccccc2)c2ccccc2)n1	-	-	-	.	-	-
COc1ccc(Cc2nnc(NC(=O)c3c(-c4ccccc4)noc3C)s2)cc1OC	39.8µM	.	.	-	.	.
COc1ccc(CNc2ncnc3cc(Cl)ccc23)cc1	.	-	-	-	-	-
COc1ccc2c(c1)[N+](C)(C)C(C)(C)C=C2C	?	?	18µM	-	-	.
